Composite z-score and z-score data for five compounds are collected here from PubChem BioAssay.

Active and inactive are the calls of the source.

Assay [1] deals with Plasmodium falciparum Sir2 (PF13_0152, Sir2A). The assay can be described thus: pfSir2 binders on small-molecule microarrays, primary screen, biochemical, small-molecule microarray, 635 nm fluorescence (AID 1098).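 Further: score merges spot fluorescence intensity with its signal-to-noise ratio.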 The conditions noted are these: small-molecule microarray binding, fluorescence 635 nm; higher = more signal.
The nature of assay [2]: small-molecule microarray binders of probe aDKK1, primary screen, biochemical, biotinylated probe, 635/667 nm fluorescence (AID 1099).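 Further: score merges 667nm spot fluorescence with signal to noise across triplicate slides.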 The conditions noted are these: higher = more signal.
Assay [3] in a line: small-molecule microarray binders of probe aCHRDL2, primary screen, biochemical, biotinylated probe, 635/667 nm fluorescence (AID 1100). The conditions noted are these: higher = more signal.
The nature of assay [4]: splicing luciferase reporter signal modulators, primary screen, spliceosome inhibition project, cell-based, HEK293, splice +/- reporter (AID 1101).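 Further: HEK293 cells carrying a splicing-competent luciferase reporter gene; test concentration not given here.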 As to conditions: luminescence, 24 h, higher = more signal, called active from +8 up or from −8 down. (Reporter assays use an easily measured gene product as a stand-in for the process of interest.)
The target in assay [5] is Fibroblast growth factor 10 (Homo sapiens) (UniProt O15520). The assay can be described thus: FGF10 binders on small-molecule microarrays, primary screen, biochemical, small-molecule microarray, 635 nm fluorescence (AID 1102). As to conditions: FGF10 binding, fluorescence 635 nm, higher = more signal.
Chain of Fibroblast growth factor 10 (Homo sapiens) (O15520 whole entry, looked up): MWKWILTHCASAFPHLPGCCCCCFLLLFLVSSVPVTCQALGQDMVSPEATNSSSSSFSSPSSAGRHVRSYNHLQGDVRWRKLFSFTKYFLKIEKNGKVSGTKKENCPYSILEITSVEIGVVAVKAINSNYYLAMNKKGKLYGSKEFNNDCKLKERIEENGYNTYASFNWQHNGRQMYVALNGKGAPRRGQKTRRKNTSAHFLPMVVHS
Assay [6] concerns glycogen synthase kinase-3 (GSK3A per assay name; protocol says GSK3B). The assay is described as follows: GSK3 binders on small-molecule microarrays, primary screen, biochemical, small-molecule microarray, 635 nm fluorescence, GSK3A (AID 1103). Further: the record names both GSK3A and GSK3B. The conditions noted are these: small-molecule microarray binding, fluorescence 635 nm; higher = more signal.
Assay [7] concerns the target Epidermal growth factor receptor (Homo sapiens) (UniProt P00533). The assay is described as follows: EGFR binders on small-molecule microarrays, primary screen, biochemical, small-molecule microarray, 635 nm fluorescence (AID 1104).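 Further: score merges 667 nm emission intensity with spot signal to noise over triplicate slides.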 As to conditions: EGFR binding, higher = more signal.
Assay [8] deals with Follistatin-related protein 3 (Homo sapiens) (UniProt O95633). The assay is described as follows: FSTL3 binders on small-molecule microarrays, primary screen, biochemical, small-molecule microarray, 635 nm fluorescence (AID 1105).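 Further: score merges emission near 667 nm and signal to noise per printed spot across three slides.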 As to conditions: FSTL3 binding, higher = more signal.
Chain of Follistatin-related protein 3 (Homo sapiens) (O95633 whole entry, looked up): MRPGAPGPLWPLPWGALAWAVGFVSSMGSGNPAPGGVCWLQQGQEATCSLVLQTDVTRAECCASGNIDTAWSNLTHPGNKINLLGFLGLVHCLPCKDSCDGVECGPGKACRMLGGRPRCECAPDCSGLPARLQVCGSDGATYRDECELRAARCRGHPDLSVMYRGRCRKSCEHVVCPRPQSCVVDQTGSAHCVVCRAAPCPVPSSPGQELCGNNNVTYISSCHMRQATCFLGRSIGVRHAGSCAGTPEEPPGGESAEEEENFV
Assay [9] has as its target Dickkopf-related protein 1 (Homo sapiens) (UniProt O94907). The assay can be described thus: DKK1 binders on small-molecule microarrays, primary screen, biochemical, small-molecule microarray, 635 nm fluorescence scan (AID 1106).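 Further: score merges emission near 667 nm with signal to noise over three replicate slides.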 As to conditions: DKK1 binding, higher = more signal.
In assay [10] the test system is Inhibin beta A chain (activin A). The assay is described as follows: INHBA (activin A) binders on microarrays, primary screen, biochemical, small-molecule microarray, 635 nm fluorescence scan (AID 1107).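 Further: mouse activin A protein probed at 4.33 µg/mL on printed slides; score merges bound-protein fluorescence near 667 nm with spot signal-to-noise.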 The conditions noted are these: small-molecule microarray binding, higher = more signal.
Assay [11] deals with Human papillomavirus type 1a protein E7 (residues 44-93). The assay is described as follows: HPV1a E7 fragment binders on microarrays, primary screen, biochemical, small-molecule microarray, residues 44-93, 635 nm fluorescence (AID 1108).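 Further: E7 fragment applied at 1 µg/mL in TBST for 1 h at 4 C; score combines spot fluorescence with its signal to noise ratio.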 As to conditions: small-molecule microarray binding, fluorescence 635 nm; higher = more signal.
Assay [12] in a line: modulators of HCV replicon luciferase signal, primary screen, HCV replication inhibitor project, Huh7 cells, luciferase reporter (AID 1109).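 Further: huh7 hepatoma cells harbouring a luciferase neomycin HCV replicon reporter; luciferase luminescence as measure of HCV replicon replication; test concentration not given here.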 The conditions noted are these: 48 h, higher = more signal. In general terms: In antiviral work, replicon cells carry a viral genome segment that copies itself.
The target in assay [13] is Left-right determination factor 2 (Homo sapiens) (UniProt O00292). The assay can be described thus: LEFTY2 binders on small-molecule microarrays, primary screen, biochemical, small-molecule microarray, 635 nm fluorescence scan (AID 1110). As to conditions: LEFTY2 binding, higher = more signal.
Chain of Left-right determination factor 2 (Homo sapiens) (O00292 whole entry, looked up): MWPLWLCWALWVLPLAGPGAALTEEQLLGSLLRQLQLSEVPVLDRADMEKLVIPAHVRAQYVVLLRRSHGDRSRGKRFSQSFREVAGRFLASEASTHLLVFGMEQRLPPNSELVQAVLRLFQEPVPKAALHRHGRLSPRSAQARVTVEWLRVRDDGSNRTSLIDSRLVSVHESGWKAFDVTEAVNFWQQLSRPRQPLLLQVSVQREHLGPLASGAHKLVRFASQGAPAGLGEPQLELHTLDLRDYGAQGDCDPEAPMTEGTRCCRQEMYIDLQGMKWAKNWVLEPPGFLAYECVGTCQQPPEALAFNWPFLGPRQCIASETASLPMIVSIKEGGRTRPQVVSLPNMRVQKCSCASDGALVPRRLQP
For assay [14], the target named is Calmodulin-1 (Homo sapiens) (UniProt P0DP23). The assay is described as follows: CALM1 binders on microarrays, EGTA buffer, profiling panel, biochemical, small-molecule microarray, Cy5-labelled CALM1 (AID 1111).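 Further: labelled calmodulin applied in Tris saline Tween buffer holding calcium plus EGTA and DTT.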 The conditions noted are these: Cy5-CALM1 binding fluorescence, higher = more signal.
The target is the same in assay [15]. The assay can be described thus: calcium-bound CALM1 binders on microarrays, profiling panel, artefact control for SMM control-protein annotation, biochemical, small-molecule microarray, Cy5-labelled CALM1, plus calcium (AID 1112).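 Further: score merges spot fluorescence with signal to noise from triplicate slides.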 As to conditions: Cy5-CALM1 binding fluorescence, higher = more signal.
The nature of assay [16]: small-molecule microarray binders of probe aWnt5a, primary screen, biochemical, biotinylated probe, 635/667 nm fluorescence (AID 1113).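 Further: score merges 667 nm fluorescence intensity with signal-to-noise per printed feature.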 The conditions noted are these: higher = more signal.
Assay [17] is described as follows: small-molecule microarray binders of probe aShh, primary screen, biochemical, biotinylated probe, 635/667 nm fluorescence (AID 1114).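 Further: probe is biotin-labelled aShh protein from a stem cell growth factor screen; measures binding of labelled protein to compounds printed on the slide; score merges feature fluorescence at 667 nm with signal-to-noise.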 The conditions noted are these: higher = more signal.
Assay [18] in a line: small-molecule microarray binders of probe aNog, primary screen, biochemical, biotinylated probe, 635/667 nm fluorescence (AID 1115).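 Further: probe is biotinylated aNog protein used at 0.15 µg/mL for 1 h at 4 C; z-score combines 667 nm fluorescence of each spot with its signal to noise.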 As to conditions: higher = more signal.
Assay [19] deals with Torsin-1A-interacting protein 1 (Homo sapiens) (UniProt Q5JTV8). The assay can be described thus: LAP1 binders from COS7 cell lysate, primary screen, small-molecule microarray, 635/667 nm fluorescence (AID 1116). As to conditions: COS7-hLAP1 lysate binding, 635 nm fluorescence, higher = more signal.
Chain of Torsin-1A-interacting protein 1 (Homo sapiens) (Q5JTV8 whole entry, looked up): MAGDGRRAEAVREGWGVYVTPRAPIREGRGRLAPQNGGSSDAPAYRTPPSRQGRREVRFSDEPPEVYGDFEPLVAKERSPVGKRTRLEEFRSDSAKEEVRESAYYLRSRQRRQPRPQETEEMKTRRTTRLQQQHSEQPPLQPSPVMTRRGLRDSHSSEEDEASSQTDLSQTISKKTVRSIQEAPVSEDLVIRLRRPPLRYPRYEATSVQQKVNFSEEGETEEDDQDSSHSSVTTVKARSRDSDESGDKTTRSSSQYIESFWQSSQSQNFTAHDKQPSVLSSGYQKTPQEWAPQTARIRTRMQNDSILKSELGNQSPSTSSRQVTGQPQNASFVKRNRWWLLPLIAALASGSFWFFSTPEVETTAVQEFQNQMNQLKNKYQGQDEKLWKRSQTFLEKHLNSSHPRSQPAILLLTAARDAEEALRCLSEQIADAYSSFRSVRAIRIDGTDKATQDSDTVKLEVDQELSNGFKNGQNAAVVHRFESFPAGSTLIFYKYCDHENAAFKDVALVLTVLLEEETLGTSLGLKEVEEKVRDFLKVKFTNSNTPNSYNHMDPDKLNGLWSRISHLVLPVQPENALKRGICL
Assay [20] addresses Alpha-bungarotoxin (Bungarus multicinctus) (UniProt P60615). The assay is described as follows: alpha-bungarotoxin binders on microarray, profiling panel, artefact control for SMM control protein annotation, biochemical, small-molecule microarray, Alexa647 label, 635/667 nm fluorescence (AID 1117). As to conditions: alpha-BTX-A647 binding fluorescence, higher = more signal.

Chain of Dickkopf-related protein 1 (Homo sapiens) (O94907 whole entry, looked up): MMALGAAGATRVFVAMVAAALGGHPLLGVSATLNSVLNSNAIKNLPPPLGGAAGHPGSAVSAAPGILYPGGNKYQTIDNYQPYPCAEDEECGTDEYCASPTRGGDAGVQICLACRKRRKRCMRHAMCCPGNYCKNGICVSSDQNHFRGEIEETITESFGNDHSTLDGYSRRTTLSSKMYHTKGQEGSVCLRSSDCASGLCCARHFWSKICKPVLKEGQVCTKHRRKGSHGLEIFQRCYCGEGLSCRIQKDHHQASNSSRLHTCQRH
Chain of Epidermal growth factor receptor (Homo sapiens) (P00533 whole entry, looked up): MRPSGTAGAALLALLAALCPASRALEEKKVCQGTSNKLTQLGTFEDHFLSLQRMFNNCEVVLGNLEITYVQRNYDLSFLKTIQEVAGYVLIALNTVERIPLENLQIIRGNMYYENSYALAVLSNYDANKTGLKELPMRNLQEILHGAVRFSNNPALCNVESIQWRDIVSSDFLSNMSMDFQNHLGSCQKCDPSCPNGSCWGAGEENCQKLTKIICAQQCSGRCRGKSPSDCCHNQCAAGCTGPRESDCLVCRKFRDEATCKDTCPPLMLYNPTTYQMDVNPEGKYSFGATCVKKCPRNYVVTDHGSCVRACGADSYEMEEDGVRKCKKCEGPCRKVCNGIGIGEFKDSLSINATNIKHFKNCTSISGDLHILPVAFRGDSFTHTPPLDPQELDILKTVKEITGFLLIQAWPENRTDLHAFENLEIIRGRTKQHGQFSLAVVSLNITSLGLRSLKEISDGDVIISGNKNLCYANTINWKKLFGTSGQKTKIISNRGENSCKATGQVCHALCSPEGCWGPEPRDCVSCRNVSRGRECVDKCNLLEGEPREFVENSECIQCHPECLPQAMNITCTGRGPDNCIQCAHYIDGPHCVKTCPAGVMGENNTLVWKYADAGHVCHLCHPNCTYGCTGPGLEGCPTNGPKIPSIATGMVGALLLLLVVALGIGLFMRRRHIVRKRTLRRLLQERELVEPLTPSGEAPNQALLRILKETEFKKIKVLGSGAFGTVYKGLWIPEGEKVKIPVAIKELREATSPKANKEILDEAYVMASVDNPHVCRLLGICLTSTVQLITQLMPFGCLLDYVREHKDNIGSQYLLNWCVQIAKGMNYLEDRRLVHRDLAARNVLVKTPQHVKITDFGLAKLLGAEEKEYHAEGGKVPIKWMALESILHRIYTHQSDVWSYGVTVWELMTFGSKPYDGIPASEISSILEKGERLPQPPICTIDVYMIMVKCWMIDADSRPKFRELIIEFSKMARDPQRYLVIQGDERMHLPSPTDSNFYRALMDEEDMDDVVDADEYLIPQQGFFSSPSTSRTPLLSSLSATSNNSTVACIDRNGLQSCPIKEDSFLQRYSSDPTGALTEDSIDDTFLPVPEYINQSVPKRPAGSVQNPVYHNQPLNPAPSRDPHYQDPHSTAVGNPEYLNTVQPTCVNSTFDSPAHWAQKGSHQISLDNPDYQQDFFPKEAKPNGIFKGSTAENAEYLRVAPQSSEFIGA
Chain of Alpha-bungarotoxin (Bungarus multicinctus) (P60615 whole entry, looked up): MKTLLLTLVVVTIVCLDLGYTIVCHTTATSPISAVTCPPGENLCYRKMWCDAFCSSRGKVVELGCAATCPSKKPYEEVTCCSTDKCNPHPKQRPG

Take `COC(=O)[C@H](Cc1ccccc1)N1CC2=CCCC=C[C@@H]2[C@H]1[C@H](O)Cc1ccccc1`: the composite z-score was 1.33 in assay [1]; -0.192 in [2]; -0.306 in [3]; 0.363 in assay [5]; 0.171 in assay [6]; -0.244 in [7]. For the same compound, the composite z-score in assay [8] is 0.525; in assay [9], 0.29; in assay [10], 0.702; in assay [11], 0.216; in assay [13], -0.149; in assay [14] it was 1.09. Further, the composite z-score was -0.749 in assay [15]; -0.0977 in assay [16]; 0.427 in assay [17]; 1.79 in [18]; 0.545 in [19]; 0.831 in assay [20]. The results for the z-score in [4] and in [12] were -0.477 (inactive) and -1.74, respectively.

Consider `Cc1ccccc1C(O)C1C=CC2C(=O)N(c3ccccc3)C(=O)C2N1Nc1ccccc1` (stereo not given), for which the composite z-score in assay [1] is 1.37; in assay [2], 1.01; in assay [3] it was 1.25; in assay [5] it was 0.96; in [6] it was 0.65; in assay [7] it was 0.0981. In addition, the composite z-score in assay [8] was 1.17; in [9] it was 0.0843; in assay [10], 1.45; in assay [11] it was 0.0932; in [13], 0.256; in assay [14] it was 2.12. Moreover, the composite z-score turned out to be 0.585 in [15]; 0.0437 in assay [16]; 0.108 in assay [17]; 0.189 in assay [18]; 1.54 in assay [19]; 1.1 in [20]. In addition, the values for the z-score in assay [4] and in assay [12] were -0.00177 (inactive) and 1.31, respectively.

On to `CCCCC(O)C1C=CC2C(=O)N(c3ccccc3)C(=O)C2N1Nc1ccc(C#N)cc1` (stereo not given), for which the composite z-score in assay [1] is 1.11; in assay [2], 1.12; in assay [3] it was 0.906; in [5], 0.398; in assay [6], 0.383; in assay [7], 0.0738. In addition, the composite z-score in assay [8] was -0.0673; in [9], -0.579; in assay [10] it was 0.513; in assay [11], 1.02; in assay [13], 0.123; in assay [14], 1.06. Further, the composite z-score in assay [15] is 0.929; in [16], -0.0125; in [17] it was 0.337; in assay [18], 1.19; in assay [19] it was 0.385; in [20], 1.01. In addition, the z-score in [4] was 0.12 (inactive); in assay [12] it was -0.115.

Turning to `CC(C)C(CO)N1C(=O)[C@@H]2C3C(=O)OCCC/C=C\[C@H]3OC23C=CCN(Cc2ccccc2)C(=O)[C@@H]13` (stereo not given in full), the composite z-score in assay [1] is 1.38; in assay [2] it was -0.0827; in assay [3] it was 0.554; in [5], 0.0565; in assay [6], -0.54; in assay [7] it was -1.01. The composite z-score was -0.794 in assay [8]; -0.551 in assay [9]; 0.111 in assay [10]; -1.78 in [11]; -1.05 in assay [13]; -0.969 in [14]. Moreover, the composite z-score in [15] is 0.574; in assay [16], -0.0643; in assay [17], 0.254; in assay [18] it was -0.103; in assay [19], 1.14; in assay [20], -1.68. Further, the z-score was -0.0848 (inactive) in [4] and 0.537 in [12].

Consider `C[N+](C)(C)CCCC[C@@H]1NC(=O)[C@H]2C[C@@H](C(=O)NCCCCCNC(=O)CS)[C@@H](c3cccc(OCCO)c3)N2C1=O`, for which the composite z-score in assay [1] is 1.57; in assay [2] it was 0.242; in [3], 0.47; in [5] it was -0.166; in assay [6], 0.272; in assay [7] it was 0.412. Moreover, the composite z-score was -0.664 in [8]; 0.0501 in assay [9]; 0.761 in [10]; -0.0364 in assay [11]; -0.259 in assay [13]; -0.0728 in [14]. For the same compound, the composite z-score was 0.297 in assay [15]; -0.103 in assay [16]; -0.0626 in [17]; -0.234 in [18]; 0.707 in assay [19]; -0.307 in assay [20]. The z-score was 1.12 (inactive) in assay [4] and -0.709 in assay [12].
